High-throughput results from PubChem.
MazEF act: activators of E. coli MazEF toxin-antitoxin RNase | FAM/BHQ RNA-DNA oligo cleavage fluorescence, 5 h | activation, % at 20 µM | 350,000 tested, 0.32% active | AID 504720; in the data active means activation above about 50%
Anthrax LF inh2: anthrax lethal factor protease inhibition; multiplex microsphere protease cleavage assay, LF; inhibition, % at 10 µM; 360,000 tested, 0.12% active; AID 588501; further: plate controls were buffer without enzyme for full effect and enzyme alone for no effect
Vc quorum ag: quorum light induction in luxS cqsA deficient V. cholerae. V. cholerae BH1578 lux reporter, luminescence, 6 h. activation, % at 18.7 µM. 350,000 tested, 0.16% active. AID 588436; in the data active means activation mostly above about 9.7%, no sharp cut-off; inconclusive means no clear call, values can overlap the other calls; inactive means mostly below about 3.7%
BoNT F protease: blocks Botulinum neurotoxin F light chain protease. 360,000 tested, 0.22% active. inhibition, % at 10 µM. Multiplex microsphere protease cleavage assay, flow cytometry; in the data active means inhibition above about 35%, passing the limit was not always enough; inconclusive means no clear call, values can overlap the other calls; further: plate controls were buffer without enzyme for full effect and enzyme alone for no effect
Autofluor counter: counter-screen for toxin protease inhibitors: compound fluorescence. compound autofluorescence counterscreen, microsphere flow cytometry; hits give high values. fluorescence intensity (no concentration beside the values). 360,000 tested, 3.1% active. AID 624483; in the data active means fluorescence intensity above about 16000; inconclusive means no clear call, values can overlap the other calls
BoNT A protease: blocks Botulinum neurotoxin A light chain protease | multiplex microsphere protease substrate cleavage, flow cytometry | inhibition, % at 10 µM | 360,000 tested, 0.17% active | AID 588499; further: plate controls were buffer without enzyme for full effect and enzyme alone for no effect
* marks the source's active call; other numbers are inactive results; i = inactive; ? = inconclusive; . = no result given; + = active, no number. Hits are enriched below; roughly 3.9% of the tested compounds scored in any of these assays. Unless noted, no stated cut-off is given here; in the data, active means inhibition above about 30%; inconclusive means no clear call, values can overlap the other calls; inactive means below that.

SMILES	MazEF act	Anthrax LF inh2	Vc quorum ag	BoNT F protease	Autofluor counter	BoNT A protease
N/C(=N\OC(=O)c1ccc(Cl)c([N+](=O)[O-])c1)c1ccccc1	13	-11	-1	63*	3228	5
CCCn1c(N)c(Sc2ccccc2)c(=O)n(CCC)c1=O	6	-1	i	-1	19729*	-1
COc1ccc(C(=O)NCCN2CCCC2)cc1	0	-9	0	15	3452	0
CCCCC(=O)N1CCCC(C(=O)OCC)C1 (centres undefined)	2	-1	2	0	22655*	-1
O=C(O)c1cccc(CSc2nnc(Cc3ccccc3)o2)c1	-7	1	2	-2	22785*	?
COc1cccc(NC(=O)C2CCC2)c1	-7	-4	0	-5	3604	0
Cc1ccc(OCC(=O)N2CCN(C(=O)c3ccco3)CC2)cc1	4	-4	i	-6	3896	-1
CC1C(c2ccccc2)N(C)C(c2ccccc2)CC1(O)c1ccccc1 (centres undefined)	-4	-6	i	-7	17483*	-6
O=c1oc(/C=C/c2ccc([N+](=O)[O-])s2)nc2ccccc12	183*	7	i	?	4053	4
CN(C)CCN1C(=O)C(O)=C(C(=O)c2cc3ccccc3o2)C1c1cccc(Br)c1 (centres undefined)	-14	-3	i	-6	22182*	?
CCC(C)n1c(O)c(C=NCc2cccnc2)c(=O)[nH]c1=S (centres undefined)	6	.	-1	.	.	.
CCc1cc(C(=O)NNC(=S)NCc2ccccc2)cs1	-1	-1	0	1	11564	0
Cc1nc(N2CCOCC2)c(C#N)c2c1COC(C)(C)C2	-11	-2	1	-2	20542*	-2
N#Cc1c(NC(=S)NC(=O)Cc2cccs2)sc2c1CCCCC2	7	-4	i	7	20268*	5
O=C1NC(=O)C2(Cc3ccccc3N3CCCC32)C(=O)N1Cc1ccccc1 (centres undefined)	0	-3	4	3	19390*	?
O=C(NCc1ccccn1)c1ccccc1Cl	1	-3	-2	0	23233*	?
COc1ccc(S(=O)(=O)Oc2ccc3c(c2)O/C(=C\c2cccnc2)C3=O)cc1	1	-2	-2	-2	23126*	?
CC(NC(=O)C1CCN(S(=O)(=O)c2ccc3c(c2)NC(=O)CO3)CC1)c1ccccc1 (centres undefined)	-1	0	i	4	5600	2
COc1ccc(C(C)NC(=O)c2ccoc2C)cc1OC (centres undefined)	1	-2	1	-6	24236*	-4
Cc1ccc2nc(Cl)c(/C=C/C(=O)c3ccco3)cc2c1	-29	2	0	-6	6767	-1
Cc1nnc(SCC(=O)c2ccc(S(=O)(=O)N3CCOCC3)cc2)n1-c1ccccc1	7	-2	i	-6	24041*	?
O=C1c2ccccc2C(=O)N1Cc1nc(-c2ccccc2)no1	7	-1	-1	-5	21600*	-4
CC(=O)Nc1ccc(C(=O)Cn2nnc3ccccc3c2=O)cc1	0	-2	i	2	18940*	3
COC(=O)c1ccc(OCCn2cnc3ccccc3c2=O)cc1	-2	-1	i	-1	19676*	-1
COc1ccc(/C=c2\s/c(=C/C(=O)c3ccc(C)cc3)[nH]c2=O)c(OC)c1	+	-3	-1	-11	2696	2
SMILES	MazEF act	Anthrax LF inh2	Vc quorum ag	BoNT F protease	Autofluor counter	BoNT A protease
O=C(COC(=O)CNC(=O)c1ccccc1F)Nc1ncc(Cl)cc1Cl	0	-3	i	-12	3372	0
O=C(Nc1ccc(CN2CCOCC2)cc1)c1ccc(-c2cccc(Cl)c2)o1	-3	-1	3	0	20353*	0
C/C(=C\C(=O)O)C(=O)Nc1nccs1	0	2	i	?	4082	1
CC(=NOC(=O)c1ccc(I)cc1)c1nccs1	.	-8	i	-1	2979	0
COc1cccc(NC(C)C(=O)N2CC(C)OC(C)C2)c1 (centres undefined)	8	-2	0	3	23137*	?
CCc1ccc(NCCC(=O)c2ccc(Cl)cc2)cc1	3	-5	-2	-8	7029	-1
CCc1nc2ccc(C(=O)NCCc3c[nH]c4ccccc34)cn2c1N(C=O)CCC(C)C	.	-1	0	-3	3977	0
Cc1cccc(-n2c(SCC(=O)N3CCN(c4ccccn4)CC3)nnc2N2CCOCC2)c1	8	.	i	.	.	.
COCCOc1cc(NC(=O)c2cccc(OC)c2)c(Cl)cc1Cl	-2	4	-1	-6	4804	0
CN(Cc1cn(Cc2cccc(C(F)(F)F)c2)nn1)C1CN(Cc2cn(Cc3cccc(C(F)(F)F)c3)nn2)S(=O)(=O)C1 (centres undefined)	.	0	.	-1	6320	0
CCC(=O)Nc1ccc(C(=O)Nc2cccnc2)cc1	1	-2	-1	-7	10513	0
CC(C)(C)NS(=O)(=O)c1ccc(NC(=O)C2CCCCC2)cc1	-4	-9	i	-3	3298	-1
CN(C)c1ccc(CN(C(=O)c2cc3ccccc3oc2=O)C2CCS(=O)(=O)C2)cc1 (centres undefined)	1	-2	0	3	5643	1
O=c1[nH]c(CO)nc2c1oc1ccccc12	3	-10	0	-6	2898	0
CCOC(=O)CNC(=O)Cn1cnc2c(nnn2-c2ccc(C)cc2)c1=O	-8	-12	i	10	18628*	10
CC(C(=O)N1CCOCC1)c1ccccc1 (centres undefined)	-3	-1	i	-3	3035	0
Cc1nc(N)sc1-c1nnc(SCC(=O)Nc2ccccc2C(F)(F)F)n1C	4	-1	0	-4	22790*	-2
CCOC(=O)[C@]12CCC=C1N(Cc1ccc(Cl)cc1Cl)C(=O)[C@H](CC(=O)NCc1cccc3ccccc13)C2	.	4	.	6	6305	0
COc1ccc(S(=O)(=O)O/N=C2\CCSc3ccc(C)cc32)cc1	-6	-1	i	-9	21946*	-7
COCCN(CCOC)C(=O)Nc1ccc(Cl)cc1	0	-1	0	-2	4911	0
COc1ccc(OC)c(S(=O)(=O)NC2CCCCC2)c1	1	-2	0	-2	22696*	-2
Clc1ccc(Cc2nc(-c3cccnc3)no2)cc1	-4	-2	-2	1	21733*	1
Cc1cccc(N2C(=O)c3cccc4c(N(C)CCO)ccc(c34)C2=O)c1	78*	0	-1	4	11358	5
COc1ccc(O)c(C(=O)c2cnc3c(c2)c(C)nn3CCO)c1	7	-3	i	-2	4552	-1
Cc1cc(Cl)ccc1-c1cc2nc(NCCCN(C)C)n(C)c(=O)c2s1	.	-2	-1	-3	3499	0
O=C(O)c1ccccc1C(=O)N1CCN(c2ccccc2)CC1	5	-2	1	-4	4763	-1
